# Assay outcomes from PubChem BioAssay.
# Rows were chosen to be rich in hits. Some 5.3% of all compounds tested hit in one or more screens of this group.
# Marburg entry inh: Marburg virus entry inhibition. Marburg virus pseudotyped entry inhibition, cell reporter. Potency, µM (titrated, usually from 37.8 µM), for inactives: top-dose activity change, negative = inhibition, actives largely listed as inhibitors. hit rate 1.8% among 300,000; calls by dose curve; tested in HEK293 cells
# Vaccinia Venus: vaccinia inhibition (Venus reporter); hit rate 0.46% among 330,000; Vaccinia virus Venus reporter expression, fluorescence; Potency, µM (titrated, usually from 36.5 µM), without a hit: top-dose activity change, negative = inhibition, actives largely listed as inhibitors; calls by dose curve; tested in A549 cells; note: nearly all actives have a fitted effect of over 30% in size
# HCV inh: HCV inhibition | Huh7.5.1 HCVcc-Cre infection, luciferase reporter, 44 h | Potency, µM (highest dose often 41.8 µM), for the others: at the highest dose activity change, negative = inhibition, most hits filed as inhibitors | hit rate 3.4% among 340,000 | AID 651820; active = well fitted inhibition curve with a large enough effect; inconclusive = small, poorly fitted or top-dose-only effect, or another doubt; inactive = no such curve, though single readings can be large or run the other way
#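 After 44 h co-culture of compound, cells and HCVcc-Cre (~0.5 moi), substrate is added for 15 min at room temperature and luciferase measured over 15 sec. Cells were seeded at 1,000/well and pre-cultured 4 h.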
# FMDV inh: blocks foot and mouth disease virus. FMDV antiviral cell-based qHTS. Potency, µM (titrated, usually from 57.9 µM), for inactives: at the highest dose activity change, negative = inhibition, usual class: inhibitors. hit rate 1.2% among 410,000; calls by dose curve; tested in HEK293T cells; note: read-out not given here; nearly all actives have a fitted effect of over 45% in size
# Vaccinia mCherry: inhibitors of vaccinia virus infection (mCherry reporter signal). AID 720579. hit rate 0.63% among 310,000. Potency, µM (top dose mostly 36.5 µM), without a hit: top-dose activity change, negative = inhibition, hits mostly inhibitors. Vaccinia virus mCherry reporter infection, fluorescence; calls by dose curve; tested in A549 cells; note: nearly all actives have a fitted effect of over 35% in size
# Lassa entry inh: inhibitors of Lassa virus binding or cell entry. Lassa virus pseudotype entry inhibition, cell reporter. Potency, µM (series often up to 37.9 µM), without a hit: at the top dose activity change, negative = inhibition, most hits filed as inhibitors. hit rate 1.2% among 300,000. AID 540256; calls by dose curve; tested in HEK293 cells; note: nearly all actives have a fitted effect of over 50% in size
# Numbers without * were called inactive; i = inactive; ? = inconclusive; . = no result shown; [ ] = remark or other dose. % is set by controls: 0 for no effect and ±100 for the full control effect; potency is the fitted concentration of half-maximal effect.
SMILES,Marburg entry inh,Vaccinia Venus,HCV inh,FMDV inh,Vaccinia mCherry,Lassa entry inh
CC(C)n1c(CN(C)Cc2ccccc2)nc2c1c(=O)n(C)c(=O)n2C,?,-8%,?,18µM*,i,?
CCNC(=S)N/N=C/c1cccc(OCc2c(F)cccc2Cl)c1,?,-27%,?,?,-7%,9.2µM*
CCC(=O)N1CCc2cc(Br)cc(S(=O)(=O)NCCCN(C)Cc3ccccc3)c21,?,-11%,23%,2%,i,18%
Cc1csc(NC(=O)/C=C/c2ccc3c(c2)OCO3)n1,4.5µM*,-26%,?,-51%,-13%,?
CCOc1ccc(C(=O)C2CCN(C(=O)c3ccc([N+](=O)[O-])cc3)CC2)cc1,.,.,10µM*,?,.,.
Cn1c(=O)c2c(nc(NCCc3ccccc3)n2Cc2ccc(Cl)cc2)n(C)c1=O,11%[46.1 µM],?,.,?,?,1%[46.1 µM]
CC(C)Cn1c(N)c(C(=O)COC(=O)c2ccncc2)c(=O)n(C)c1=O,5%[46.1 µM],-10%,5%,-3%,.,5%
Cc1ccc(C(=O)NC(=S)/C=C2\N(C)c3ccccc3C2(C)C)cc1,-2%,.,11µM*,-27%,.,.
Cc1cnc(-n2ncc(C(=O)N[C@H]3CCCCNC3=O)c2C2CC2)nc1-c1cccs1,.,-5%,.,-8%,-11%,.
CC1CC(C)(C)CC2(C1)NC(=O)N(CC(=O)N1CCN(Cc3ccc(C#N)cc3)CC1)C2=O (configuration not stated),?,-25%,1.4µM*,?,?,?
CCCOc1ccc(/C=N/NC(=S)Nc2ccccc2[N+](=O)[O-])c(O)c1,?,?,?,?,2.8µM*,8.2µM*
CCOC(=O)N1CCC(N2C(=O)c3ccccc3C2Nc2cc(C(=O)OC)cc(C(=O)OC)c2)CC1 (configuration not stated),3%,-6%,4%,0%,-18%,.
C[C@H](CO)N1C[C@H](C)[C@H](CN(C)Cc2ccc(-c3ccccc3)cc2)Oc2ccc(NS(=O)(=O)c3ccccc3)cc2CC1=O,.,10µM*,?,?,?,.
Cc1cccc(C(=O)NC(=S)NCc2ccccc2)c1,14%,-12%,-10%,30%,i,18µM*
COc1cccc(N2CCN(Cc3nc4ccccc4c(=O)[nH]3)CC2)c1,-17%[46.1 µM],7%,6%,0%,.,13%
O=C(/C(=C/O)N=Nc1cccc(C(F)(F)F)c1)c1ccccc1,?,-17%,?,?,-11%,?
Cc1ccc(Nc2nc(-c3sc(NC(=O)c4cccc(Cl)c4)nc3C)cs2)cc1,3%,.,.,.,.,.
CC(C)(C)NCC(O)(c1ccc(Cl)cc1)c1ccc(Cl)cc1,3.2µM*,0%,?,-24%,?,?
COc1cc(C/C=C\c2ccccc2)c(OC)cc1O,.,.,.,-5%,.,.
Cc1c(C#N)c2ccccc2n1CC(=O)NCc1ccccc1,-20%,-2%,-4%,-25%,.,-1%
O=C(NNC(=S)Nc1ccc(C(=O)O)c(O)c1)c1ccncc1,?,0%,9%,13µM*,?,-25%[46.1 µM]
COc1ccc2c(c1)C=C/C2=C/c1ccc(N(C)C)cc1,.,-15%,.,.,-20%,.
COc1cc2c(cc1NC(=O)C(C)OC(=O)C1CC(=O)N(Cc3ccco3)C1)oc1ccccc12 (configuration not stated),-23%,-28%,14µM*,0%,-4%[1.46 µM],12%
Cc1oc(-c2ccc(Cl)cc2)nc1CN1CCC(C(=O)NCc2cccnc2)CC1,-29%,.,14µM*,-17%,.,0%
Cc1cc(C(=O)NNC(=O)C(C)(C)Oc2ccc(Cl)cc2)c(C)o1,.,.,-6%,-15%,.,.
SMILES,Marburg entry inh,Vaccinia Venus,HCV inh,FMDV inh,Vaccinia mCherry,Lassa entry inh
CC(C)CCC(C)N=Cc1c(O)n(Cc2ccccc2)c(=O)c2ccccc12 (configuration not stated),13µM*,-12%,7%,-5%,.,-10%
CCOc1ccccc1/C=N/OCC(=O)NCc1ccc(F)cc1,-15%[46.1 µM],-3%,4µM*,-19%,-13%,.
CCC(C)Sc1c(C(C)C)cnc2c1c(=O)n(C)c(=O)n2C (configuration not stated),.,-28%,.,?,?,-8%[46.1 µM]
COc1ccc(CCNC(=O)c2cc3c(=O)n4ccccc4nc3n(Cc3ccco3)c2=N)cc1OC,.,.,2.2µM*,-6%,.,.
COC(=O)c1ccc(CN2CCC3(CCC(CNC(=O)c4ccccc4)O3)CC2)cc1 (configuration not stated),.,2%,.,-11%,-12%,.
Fc1ccc(-c2cnn3c(-c4cccs4)ccnc23)cc1,?,-1%,?,-53%,-6%,10µM*
O=C1C(F)=CC(COC(c2ccccc2)(c2ccccc2)c2ccccc2)OC1n1cc(F)c(=O)[nH]c1=O (configuration not stated),?,?,?,3.2µM*,10µM*,5.6µM*
O=C1c2[nH]nc(-c3ccccc3O)c2C(c2cccc(O)c2)N1Cc1ccco1 (configuration not stated),0%,-23%,?,-13%,.,0.5µM*
Cc1cc(C)c(NC(=O)COC(=O)c2cccc3c2C(=O)c2ccccc2C3=O)c(C)c1,?,-30%,?,-2%,?,?
Fc1ccc(N2CCN(Cc3cccn3-c3nnc(N4CCN(C5CCCCC5)CC4)s3)CC2)cc1,.,-19%,.,0%,-17%,7%[46.1 µM]
Cc1nn(Cc2ccccc2)c(C)c1C=C1C(=O)NC(=S)NC1=O,-9%,-3%,16%,14µM*,i,2%
NC(=S)N/N=C/c1ccccc1[N+](=O)[O-],-3%[46.1 µM],2.2µM*,-10%,-4%,2µM*,-12%
COc1cc(C2c3cc4c(cc3CC3COC(=O)C32)OCO4)cc(OC)c1OC (configuration not stated),.,?,?,-14%,-21%,.
COc1ccc(NC(=O)c2ccc3ccccc3n2)cc1S(=O)(=O)N1CCCCC1,?,-5%,5.6µM*,12%,-15%,?
Cc1cc(Cl)ccc1C(O)c1ncc(-c2ccc(C(F)(F)F)cc2)[nH]1 (configuration not stated),.,-20%,.,-13%,11%,.
CCOC(=O)c1c(-c2ccccc2)oc2ccc(NS(=O)(=O)c3ccc(C)cc3)cc12,.,-23%,.,23%,-27%,?
Cc1ccc(-n2nc3c(=O)n(CCCC(=O)NCc4ccccc4C)nc(C)c3c2C)cc1,.,-28%,?,-21%,?,15%[46.1 µM]
O=C(NCCn1cc(SCc2ccc(F)cc2)c2ccccc21)c1c(F)cccc1F,?,-10%,?,?,-13%,-5%[46.1 µM]
CC(=O)N1CCCC(c2cc(C(=O)Nc3ccccc3)no2)C1 (configuration not stated),.,4%,.,35µM*,-1%,.
O=C1[C@H](Cc2ccccc2)NC/C=C\C[C@H](c2ccc(Cl)cc2)N1Cc1ccc(Cl)cc1,.,-21%,.,.,-3%,.
O=[N+]([O-])c1ccccc1/C=C/c1ccnc2ccccc12,.,-23%,.,.,-4%,.
Cc1ccc(C)c(N2CCN(c3ncnc4c3nc3n4CCCC3)CC2)c1,.,-5%,.,?,-13%,16%[46.1 µM]
